# Measurements reported in PubChem BioAssay (Tox21).
# Inconclusive results are not listed. A call without a number means that no potency is given here. The source made the active and inactive calls. Unless noted, calls follow the shape of the full dose curve.
# Molecular target: Vitamin D3 receptor (Homo sapiens) (UniProt P11473)
# Test: qHTS assay to identify small molecule agonists of the vitamin D receptor (VDR) signaling pathway (AID 743222); also: potency is read from the fitted curve at half-maximal effect
# Settings: HEK293T VDR-UAS-bla, beta-lactamase FRET ratio, 16 h; series mostly up to 63.5 µM
# Summary of the method: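 Tox21 cell reporter format: VDR-bla line, 16 h compound exposure in 5% CO2 at 37C, then fluorescence intensity after 2 h with LiveBLAzer B/G FRET substrate.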
# Chain of Vitamin D3 receptor (Homo sapiens) (P11473 whole entry, looked up): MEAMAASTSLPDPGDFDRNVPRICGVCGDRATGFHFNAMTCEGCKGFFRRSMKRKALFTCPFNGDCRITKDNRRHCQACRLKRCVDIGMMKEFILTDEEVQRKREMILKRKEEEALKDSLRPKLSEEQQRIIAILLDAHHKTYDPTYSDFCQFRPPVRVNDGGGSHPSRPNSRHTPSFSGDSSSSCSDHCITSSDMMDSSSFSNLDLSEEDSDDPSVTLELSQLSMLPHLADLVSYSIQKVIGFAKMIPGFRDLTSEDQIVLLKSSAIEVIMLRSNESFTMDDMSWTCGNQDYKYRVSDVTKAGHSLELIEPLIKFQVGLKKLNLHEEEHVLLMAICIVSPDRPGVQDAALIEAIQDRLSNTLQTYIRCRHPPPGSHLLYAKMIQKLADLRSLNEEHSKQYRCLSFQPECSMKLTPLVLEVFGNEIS
row,Compound,Potency
1,CCOC(=O)C1=C(C)NC(C)=C(C(=O)OCC)C1c1ccccc1/C=C/C(=O)OC(C)(C)C,29.8 µM (active)
2,CCN1CCN(c2cc(-c3ccc(F)cc3)c3c(n2)CCCCCC3)CC1,inactive
3,CCCCCCCOC(=O)c1ccc(O)cc1,inactive
4,CN(C)c1ccc(N=Nc2ccccc2C(=O)O)cc1,inactive
5,CCO[Si](CCCSSSSCCC[Si](OCC)(OCC)OCC)(OCC)OCC,inactive
6,CCC(=O)OCCc1ccccc1,inactive
7,CCc1ccc(O)c(C(C)(C)C)c1,inactive
8,CC(C)(C)C1=CC(=O)C=C(C(C)(C)C)C1=O,inactive
9,c1ccc(Sc2ccccc2)cc1,inactive
10,c1cc(OCC2CO2)cc(OCC2CO2)c1 (centres undefined),inactive

# Molecular target: Vitamin D3 receptor (Homo sapiens) (UniProt P11473)
# Test: qHTS assay to identify small molecule antagonists of the vitamin D receptor (VDR) signaling pathway (AID 743223; active = well fitted inhibition curve with a large enough effect in the signal ratio in the repeat runs, not every such curve was filed as active; the % refers to the signal ratio)
# Settings: VDR-UAS-bla HEK293T, beta-lactamase FRET ratio, 16 h; series mostly up to 61 µM
# Summary of the method: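 Reporter line VDR-bla; stimulus 1alpha,25-(OH)2 vitamin D3, 3 nM final; compound co-addition, 16 h 37C/5% CO2; LiveBLAzer B/G substrate 2 h RT; fluorescence intensity.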
row,Compound,Potency
1,CCCCOC(=O)C(C)CC (centres undefined),inactive
2,CCN1CCN(c2cc(-c3ccc(F)cc3)c3c(n2)CCCCCC3)CC1,inactive
3,CCN(CC)CCCN(c1ccccc1)C1Cc2ccccc2C1,inactive
4,COc1cc(C(=O)NS(=O)(=O)c2ccccc2C)ccc1Cc1cn(C)c2ccc(NC(=O)OC3CCCC3)cc12,inactive
5,CCN(CC)CCSC(=O)C(c1ccccc1)c1ccccc1,inactive
6,COC(=O)[C@]1(C)CCC[C@@]2(C)[C@H]1CC=C1C=C(C(C)C)CC[C@@H]12,inactive
7,C=CCCCCCCC=C,inactive
8,CC(C)(C)C1=CC(=O)C=C(C(C)(C)C)C1=O,inactive
9,c1ccc(Sc2ccccc2)cc1,inactive
